Pf growth 96h – Primary qHTS for delayed death inhibitors of the malarial parasite plastid, 96 hour incubation; P. falciparum luciferase reporter growth, 96 h; Potency, µM (doses to about 28.7 µM), without a hit: at the top dose activity change, negative = inhibition, most hits filed as inhibitors; 320,000 compounds, 6.9% hits; further: on the % scale 0 is the no-effect control and ±100 the full control effect
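Plates of compound plus infected erythrocytes (2% hematocrit, 0.05% parasitemia final) incubate 96 hours, 37 C, 5% CO2. Detection reagent added; reduced luminescence from the parasites' luciferase reporter flags inhibition.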
SARS PLP yeast – qHTS of Yeast-based Assay for SARS-CoV PLP; S. cerevisiae expressing SARS-CoV PLpro, growth rescue; Potency, µM (doses to about 32.9 µM), for inactives: top-dose activity, positive = growth rescue, most hits filed as activators; 330,000 compounds, 0.19% hits; AID 485353, 2010; calls by dose curve; further: 0% is about no effect; nearly all actives have a fitted effect of over 55% in size
Pf growth 48h – Primary qHTS for delayed death inhibitors of the malarial parasite plastid, 48 hour incubation; P. falciparum luciferase growth in erythrocytes, 48 h; Potency, µM (titrated, usually from 28.7 µM), for the others: top-dose activity change, negative = inhibition, hits mostly inhibitors; 310,000 compounds, 5.9% hits; further: on the % scale 0 is the no-effect control and ±100 the full control effect
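Cell-based growth assay: transgenic P. falciparum expressing firefly luciferase, cultured in red cells within RPMI 1640 containing 0.5% w/v Albumax, 24 mM bicarbonate and gentamycin. A drop in luciferase activity indicates inhibition.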
Sm TGR inh – qHTS Assay for the Inhibitors of Schistosoma Mansoni Peroxiredoxins; Schistosoma mansoni thioredoxin glutathione reductase (TGR), Q962Y6; purified TGR, DTNB reduction, TNB absorbance 405 nm; Potency, µM (highest dose often 114 µM), without a hit: top-dose activity change, negative = inhibition, most hits filed as inhibitors; 360,000 compounds, 3% hits; AID 485364, 2010; further: on the % scale 0 is the no-effect control and ±100 the full control effect; nearly all actives have a fitted effect of over 60% in size
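Kinetic colorimetric format: TGR-catalysed, NADPH-driven DTNB reduction monitored via TNB absorbance. Enzyme dispensed at 20 nM; compound exposure 15 min at room temperature before reaction start.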
An asterisk follows results filed as active; ? = inconclusive; nt = not tested or not shown. The list is not random: actives were taken first. Their share in the collection is about 12%. Unless noted, the call rests on the fitted dose curve; in most records, active means well fitted curve in the direction sought with a large enough effect; inconclusive means small, poorly fitted or top-dose-only effect, or another doubt; inactive means no such curve, though single readings can be large; an effect the other way counts as inactive or inconclusive. Potency means the concentration at half of the fitted maximal effect.

SMILES	Pf growth 96h	SARS PLP yeast	Pf growth 48h	Sm TGR inh
COC(CN(C(=O)CCl)C(C(=O)NC1CCCC(C)C1C)c1ccc(C)cc1)OC (centres undefined)	?	13.8%	-15.3%	39.8µM*
CCCCOCCCN1CC(=O)N2[C@@H](Cc3c([nH]c4ccccc34)C2(C)C)C1=O	9.28µM*	-0.8%	?	-0.2%
C#CCNC(=O)C1=C[C@H](c2ccccc2)[C@@H](CCCO)[C@H](OCC)O1	-1.3%	0.7%	-25.4%	20µM*
O=C(/C=C/c1ccc(F)cc1)NC(=S)NNC(=O)c1cnccn1	8.28µM*	19.0%	3.29µM*	-8.8%
C#Cc1ccc([C@@H]2C=C(C(=O)Nc3ccccc3)O[C@H](OCC)[C@H]2CCCO)cc1	1.85µM*	-1.8%	?	0.3%
COc1ccc(C(C(=O)NC2CCCCC2)N(C(=O)c2sc(C)nc2C)c2ccc(OC)cc2)cc1 (centres undefined)	0.0%	-2.4%	62.4%	-24.4%
CC1=C(C#N)C(c2cn(-c3ccccc3)nc2-c2cccs2)C(C#N)=C(C)N1	43.7%	-1.0%	1.65µM*	6.4%
c1ccc2c(c1)C(=Nn1cnnc1)c1ccccc1-2	11.7µM*	-0.3%	2.8%	2.4%
COC(=O)c1c(NC(=O)C2CCCCC2)sc2c1CC(C)(C)NC2(C)C	86.2%	-2.0%	15.5%	10.6%
Cc1ccc(C)c(C(=O)c2c(N)c(-c3nc(-c4ccc5c(c4)OCO5)cs3)c3ccccn23)c1	nt	nt	nt	1.9%
CC1CCN(c2oc(-c3ccco3)nc2S(=O)(=O)c2ccccc2)CC1	4.65µM*	-3.0%	-16.6%	-7.2%
O=S(=O)(c1ccccc1)c1nc(-c2ccco2)oc1N1CCCCC1	?	-0.7%	?	44.7µM*
CCOc1ccc(NC(=O)CCCn2nc(C)c3c(C)n(-c4ccccc4)nc3c2=O)cc1	11.7µM*	4.0%	?	1.4%
CCc1nc(N2CCN(CC(=O)NCC3CCCO3)CC2)c(C#N)c2c1COC(C)(C)C2 (centres undefined)	?	-1.5%	?	-18.7%
O=S(=O)(NCCc1ccccc1)c1ccc(N2CCCCS2(=O)=O)cc1	nt	nt	nt	4.7%
COc1ccccc1NC(=O)Nc1nc(CC(=O)N2CCN(c3ccccc3)CC2)cs1	?	3.3%	11.7µM*	-11.9%
Cc1nc(Nc2ccc(O)cc2)c2c3c(sc2n1)CCCC3	?	-0.5%	14.7µM*	-22.6%
CCCCCN1CC(=O)N2[C@@H](Cc3c([nH]c4ccccc34)C2(C)C)C1=O	?	2.0%	?	-22.7%
COc1cccc(N2CCN(C(=O)CCS(=O)(=O)c3ccc4c(c3)oc(=O)n4C)CC2)c1	5.22µM*	-4.7%	?	25.1µM*
COc1ccc(N(C)S(=O)(=O)c2ccc3c(c2)oc(=O)n3C)cc1	7.38µM*	4.8%	-9.9%	5.2%
FC(F)(F)c1ccccc1C1C2=C(Nc3ncnn31)c1ccccc1CCC2 (centres undefined)	nt	-3.1%	?	-35.4%
COc1ccccc1NC(=O)Nc1nc(CC(=O)N2CCN(c3ccc(F)cc3)CC2)cs1	?	4.8%	9.28µM*	-1.3%
COCCOC(=O)C1=C(C)NC(=O)NC1c1cn(-c2ccccc2)nc1-c1cccs1 (centres undefined)	49.6%	11.7%	-20.3%	-4.3%
Cc1c(NC(=O)c2ccc(-c3cccc([N+](=O)[O-])c3)o2)cccc1-c1nc2cc(Cl)ccc2o1	nt	nt	nt	35.5µM*
Cc1cc2[nH]c(=O)c(=O)[nH]c2cc1S(=O)(=O)N1CCN(c2cccc(C)c2C)CC1	4.65µM*	3.3%	?	-11.5%
SMILES	Pf growth 96h	SARS PLP yeast	Pf growth 48h	Sm TGR inh
COc1ccccc1NC(=O)Nc1nc(CC(=O)Nc2ccc(F)cc2)cs1	?	-0.2%	?	-0.1%
C[C@H](O)CN(C)C	-13.0%	nt	5.8%	nt
O=C(/C=C/c1cccc([N+](=O)[O-])c1)Nc1ccccn1	?	3.1%	69.4%	-4.7%
CCCCN(CCCC)CCCN1CC(=O)N2[C@@H](Cc3c([nH]c4ccccc34)C2(C)C)C1=O	?	1.2%	9.28µM*	7.2%
CC(C)C(NC(=O)c1ccc(Cl)cc1)C(=O)NCC1CCCO1 (centres undefined)	22.0%	1.7%	3.8%	0.2%
COc1ccc(CCNC(=O)Cn2nc(C)c3c(C)n(-c4ccc(C)cc4)nc3c2=O)c(OC)c1	?	-8.3%	?	-21.2%
Cc1cccc(C)c1NC(=O)CCCn1nc(C)c2c(C)n(-c3ccccc3)nc2c1=O	11.7µM*	2.3%	-15.6%	0.1%
NC(=O)c1ccccc1OCC(=O)c1ccc(Cl)cc1	0.4%	3.6%	4.15µM*	2.3%
COC(CN(C(=O)CCl)C(C(=O)NC1CCCCC1)c1ccc(Cl)cc1)OC (centres undefined)	2.94µM*	5.9%	?	22.4µM*
COc1ccc(Cn2c(C)nc3ccc([N+](=O)[O-])cc3c2=O)cc1	?	-2.7%	7.3%	-26.1%
O=C(Nc1ccc(Cl)c(-c2nc3ccccc3o2)c1)c1ccc(-c2cccc([N+](=O)[O-])c2)o1	nt	nt	nt	-10.7%
O=[N+]([O-])c1ccc(S(=O)(=O)NNC(=S)NCCc2ccccc2)cc1	-25.9%	2.9%	6.2%	1.78µM*
CC(=O)c1ccc(N2CCN(C(=O)CCc3nnc4n(C)c(=O)c5sccc5n34)CC2)cc1	nt	nt	nt	0.9%
CC(C)Cc1nn2c(=O)cc(COC(=O)c3cccc(NC(=O)c4cccs4)c3)nc2s1	nt	nt	nt	4.0%
COc1ccc(CNC(=O)Cc2csc(NC(=O)Nc3ccccc3OC)n2)cc1	?	-6.1%	-12.0%	-0.4%
Oc1ccccc1/C=N/n1cnnc1	-23.2%	-1.1%	nt	-9.6%
O=C(COc1ccc(Br)cc1)N1CCN(c2ncccn2)CC1	?	0.0%	?	2.4%
Cc1ccc2c(c1)C(=O)C(=O)N2Cc1ccccc1	nt	1.9%	nt	nt
COc1ccc(C(CNC(=O)c2ccc(Cl)c(NC(=O)c3cccs3)c2)N2CCCC2)cc1 (centres undefined)	8.28µM*	0.8%	10.4µM*	8.1%
Cc1cc2c(NC3CCCCC3)ncnc2s1	-18.6%	-9.1%	-15.5%	-13.4%
Cc1ccc(NC(=O)CCCn2nc(C)c3c(C)n(-c4ccccc4)nc3c2=O)cc1C	?	-1.2%	0.6%	10.7%
NC(=O)c1cc([N+](=O)[O-])ccc1NCCc1ccccc1	13.1µM*	-2.3%	-0.8%	1.5%
CC(=O)N1CCN(C(=O)c2ccc(Cl)c(NC(=O)c3cccs3)c2)CC1	11.5%	2.0%	-6.5%	4.8%
CC(=O)c1c(C)[nH]c(C(=O)Nc2cccc(C(F)(F)F)c2)c1C	1.85µM*	-14.3%	4.15µM*	-9.1%
COc1ccc(N2CCN(C(=O)Cc3csc(NC(=O)Nc4ccccc4OC)n3)CC2)cc1	?	5.1%	7.38µM*	4.5%
Cc1ccc(S(C)(=O)=O)cc1C(=O)Nc1cccc(S(=O)(=O)N2CCCCCC2)c1	?	2.7%	?	0.4%
O=C(NC(=S)NNC(=O)c1cnccn1)c1ccc(F)cc1	21.5%	?	14.7µM*	-2.9%

Bioassay records deposited in PubChem by National Center for Advancing Translational Sciences (NCATS).
